The record followed here is PubChem BioAssay (NCI).

This is part of a sample that, as a whole, favours compounds with a hit. Of some 83,000 tested, about 20% had one in any assay.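 96-well plates, one dose, 48 hours. Percent growth reported; active if below 10.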 The source made the active and inactive calls.

The experiment concerns HCT-116 colon. Put plainly: NCI-60 one-dose screen, 48 h (100 = growth as untreated, 0 = no growth, -100 = all killed). To be noted: 10 µM unless noted.
`O=C(Nc1nc2ccc(C(F)(F)F)cc2s1)c1cc(Cl)ccc1O`: the growth is 4.81% (active).
In the case of `NC(N)=NC(N)=Nc1cc2ccccc2c2ccccc12` it was -44.5% (active); in that of `CC(=O)Oc1c2c(nc3c1c1ccccc1n3Cc1ccccc1)-c1ccccc1C2`, 73.5% (inactive); in that of `CN1C(=O)c2cc(Cl)nc3c(NC(=O)c4cccc(Cl)c4)c(Cl)c(NC(=O)c4cccc(Cl)c4)c1c23`, -56.2% (active).
In the case of `CCOCCc1c(O)nc(SC)[nH]c1=O` it was 100% (inactive); in that of `COc1ccc2[nH]c(=O)c(/C=C/C(=O)/C=C/c3ccc(O)c(OC)c3)cc2c1`, -86.7% (active); in that of `CCOC(=O)c1c(C)nc2c(c1N)/C(=C/c1cccs1)C(=O)N2Cc1ccccc1`, 34.9% (inactive).
In the case of `O=C(Nc1nccs1)c1noc2ccccc12` it was 93.8% (inactive); in that of `Cc1cccc(C)c1NCc1nnc(-c2ccco2)o1`, 84.1% (inactive); in that of `CCOC(=O)C1=C(C)n2nc(CC#N)c(C#N)c2NC1c1ccc(Cl)cc1` (stereo not given), 101% (inactive).
For `CCOc1ccccc1C(=O)/C=C/c1cc2ccccc2[nH]c1=O`, the growth is -64.7% (active).
The result for `COc1cc(NC(=O)Nc2cnc(Nc3ccc(N4CCOCC4)cc3)nc2Oc2ccc(F)cc2)cc(OC)c1` reads 6.9% (active); that for `Cc1cc(Cl)cc(CN(Cc2ccccc2)Cc2c(O)ccc3ccccc23)c1O`, 111% (inactive); that for `NC[C@@H]1CCN(c2cc3c(cc2F)c(=O)n(N)c(=O)n3Cc2ccc(-c3ccccc3)cc2)C1`, 65.3% (inactive).
On to `O=C(/C(=C/c1ccc([N+](=O)[O-])cc1)SCc1ccc(F)cc1)c1ccc(Cl)cc1`, for which the growth is 0.116% (active).
